Results: PubChem BioAssay (NCI)
The panel holds about 79,000 compounds, 15% with a hit somewhere; the sample as a whole holds those more often. Values without a mark were called inactive. The source made the active and inactive calls. Rule as the data show it: active = growth inhibition above about 70%; inactive = the rest.

Columns and labels:
[1] = NCI Yeast Anticancer Drug Screen. Data for the wt1 strain (AID 149);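 also: 0% = growth of vehicle-treated wt1 cultures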; conditions: S. cerevisiae wt1 strain (SPY 50644) growth inhibition, hits give high values
Procedure, shortened: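 Vehicle-normalised growth inhibition; strain wt1; compound exposure.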

[2] = NCI Yeast Anticancer Drug Screen. Data for the rad50EPP+ strain (AID 151);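 also: 0% = growth of vehicle-treated control cultures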; conditions: S. cerevisiae rad50 mutant strain, hits give high values
Procedure, shortened: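 rad50EPP+ yeast treated with test compounds. Readout: growth vs vehicle control.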

[3] = NCI Yeast Anticancer Drug Screen. Data for the mgt1 strain (AID 153); conditions: S. cerevisiae mgt1 mutant growth inhibition, hits give high values
Procedure, shortened: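 Growth inhibition relative to vehicle controls was scored for the mgt1 yeast strain after compound exposure.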

[4] = NCI Yeast Anticancer Drug Screen. Data for the rad50 strain (AID 155);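 also: 0% = growth of vehicle-only cultures of the same strain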; conditions: S. cerevisiae rad50 strain growth inhibition, hits give high values
Procedure, shortened: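 A DNA repair-deficient yeast mutant serves as the test organism; compound-induced growth inhibition is calculated against vehicle-treated cells.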

[5] = NCI Yeast Anticancer Drug Screen. Data for the mec2-1 strain (AID 157); conditions: S. cerevisiae mec2-1 strain, hits give high values
Procedure, shortened: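 Growth inhibition is read against vehicle-treated controls after compound exposure of the mec2-1 yeast strain, which is defective in DNA damage repair or cell cycle control.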

[6] = NCI Yeast Anticancer Drug Screen. Data for the rad14 strain (AID 159);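 also: 0% = growth of vehicle-treated control cultures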; conditions: S. cerevisiae rad14 strain growth inhibition, hits give high values
Procedure, shortened: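 Vehicle-treated cultures served as the baseline for growth inhibition of a DNA repair-mutant yeast strain exposed to each compound.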

[7] = NCI Yeast Anticancer Drug Screen. Data for the sgs1 mgt1 strain (AID 161);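 also: 0% = growth of cultures given vehicle only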; conditions: S. cerevisiae sgs1 mgt1 strain, hits give high values
Procedure, shortened: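 Percent growth inhibition was derived by comparing compound-exposed mutant yeast with vehicle-exposed cultures. The strain carries alterations in DNA damage repair.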

[8] = NCI Yeast Anticancer Drug Screen. Data for the CLN2oe strain (AID 163);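 also: 0% = growth of vehicle-only control cultures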; conditions: S. cerevisiae CLN2oe strain, hits give high values
Procedure, shortened: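 Compound-treated yeast; growth vs vehicle ctrl = % inhibition. Genetically altered strain (cell-cycle control).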

[9] = NCI Yeast Anticancer Drug Screen. Data for the cln2 rad14 strain (AID 165);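 also: 0% = growth equal to vehicle treated cultures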; conditions: S. cerevisiae cln2 rad14 strain, hits give high values
Procedure, shortened: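 Growth inhibition, relative to vehicle-treated controls, is the read-out. The test organism is a yeast strain with defined genetic alterations, cln2 rad14.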

[10] = NCI Yeast Anticancer Drug Screen. Data for the bub3 strain (AID 167); conditions: S. cerevisiae bub3 mutant strain, hits give high values
Procedure, shortened: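 Inhibition values come from growth of compound-treated mutant yeast normalised to vehicle-treated controls.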

[11] = NCI Yeast Anticancer Drug Screen. Data for the wt2 strain (AID 169);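 also: 0% = growth of vehicle-treated yeast cultures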; conditions: S. cerevisiae wt2 strain growth inhibition, hits give high values
Procedure, shortened: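 Compound exposure of yeast; growth compared with vehicle controls; inhibition reported.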

[12] = NCI Yeast Anticancer Drug Screen. Data for the mlh1 strain (AID 171);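 also: 0% = growth of vehicle-treated control cultures of the same strain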; conditions: S. cerevisiae mlh1 strain growth inhibition, hits give high values
Procedure, shortened: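 Compounds are applied to a genetically altered yeast strain, and its growth is compared with that of vehicle-treated cultures to give percent inhibition.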

[13] = NCI Yeast Anticancer Drug Screen. Data for the sgs1 strain (AID 173);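 also: 0% = growth of vehicle-only control cultures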; conditions: S. cerevisiae sgs1 mutant, hits give high values
Procedure, shortened: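 Compounds applied to genetically altered yeast; growth compared with vehicle-treated cultures to give % inhibition.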

[14] = NCI Yeast Anticancer Drug Screen. Data for the mlh1 rad18 strain (AID 175); conditions: S. cerevisiae mlh1 rad18 strain growth inhibition, hits give high values
Procedure, shortened: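 Cells of a genetically altered yeast strain, deficient in DNA damage repair, were treated with compound. Their growth was then compared with that of vehicle-treated cultures to give inhibition.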

[15] = NCI Yeast Anticancer Drug Screen. Data for the rad18 strain (AID 177); conditions: S. cerevisiae rad18 mutant growth inhibition, hits give high values
Procedure, shortened: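 Compounds are applied to a repair-deficient yeast strain, and growth is compared with that of vehicle-treated cultures to give percent inhibition.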

[16] = at 5.0 µM (retest, dose inferred, filed as 0.5)
[17] = at 50.0 µM (retest, dose inferred, filed as 5.0)

Cc1cc(C)c(S(=O)(=O)c2ccc(Cl)cc2)c(C)c1
growth inhibition ([1]; at 1.2 µM): -5% | growth inhibition ([1]; at 3.7 µM): -10% | growth inhibition ([1]; at 11.0 µM): -16% | growth inhibition ([1]; at 33.0 µM): -14% | growth inhibition ([1]; at 100.0 µM): -4% | growth inhibition ([2]; at 1.2 µM): -1% | growth inhibition ([2]; at 3.7 µM): 9% | growth inhibition ([2]; at 11.0 µM): 20% | growth inhibition ([2]; at 33.0 µM): 13% | growth inhibition ([2]; at 100.0 µM): 21% | growth inhibition ([3]; at 1.2 µM): -7% | growth inhibition ([3]; at 3.7 µM): -8% | growth inhibition ([3]; at 11.0 µM): -14% | growth inhibition ([3]; at 33.0 µM): -13% | growth inhibition ([3]; at 100.0 µM): -3% | growth inhibition ([4]; at 1.2 µM): 0% | growth inhibition ([4]; at 3.7 µM): 3% | growth inhibition [4, 16]: -7% | growth inhibition ([4]; at 11.0 µM): 6% | growth inhibition ([4]; at 33.0 µM): 8% | growth inhibition [4, 17]: 3% | growth inhibition ([4]; at 50.0 µM): 62.4% | growth inhibition ([4]; at 100.0 µM): 49% | growth inhibition ([5]; at 1.2 µM): -5% | growth inhibition ([5]; at 3.7 µM): -10% | growth inhibition [5, 16]: -5% | growth inhibition ([5]; at 11.0 µM): -16% | growth inhibition ([5]; at 33.0 µM): -16% | growth inhibition [5, 17]: 19% | growth inhibition ([5]; at 50.0 µM): 48% | growth inhibition ([5]; at 100.0 µM): 13% | growth inhibition ([6]; at 1.2 µM): -5% | growth inhibition ([6]; at 3.7 µM): -8% | growth inhibition ([6]; at 11.0 µM): -10% | growth inhibition ([6]; at 33.0 µM): -8% | growth inhibition ([6]; at 100.0 µM): 20% | growth inhibition [7, 16]: -3% | growth inhibition [7, 17]: 17% | growth inhibition ([7]; at 50.0 µM): 77.1% (active) | growth inhibition ([8]; at 1.2 µM): -8% | growth inhibition ([8]; at 3.7 µM): -15% | growth inhibition ([8]; at 11.0 µM): -22% | growth inhibition ([8]; at 33.0 µM): -13% | growth inhibition ([8]; at 100.0 µM): -2% | growth inhibition [9, 16]: -9% | growth inhibition [9, 17]: -16% | growth inhibition ([9]; at 50.0 µM): -10.4% | growth inhibition ([10]; at 1.2 µM): -3% | growth inhibition ([10]; at 3.7 µM): 4% | growth inhibition [10, 16]: 5% | growth inhibition ([10]; at 11.0 µM): 11% | growth inhibition ([10]; at 33.0 µM): 19% | growth inhibition [10, 17]: 20% | growth inhibition ([10]; at 50.0 µM): 80.9% (active) | growth inhibition ([10]; at 100.0 µM): 48% | growth inhibition ([11]; at 1.2 µM): -5% | growth inhibition ([11]; at 3.7 µM): -7% | growth inhibition ([11]; at 11.0 µM): -8% | growth inhibition ([11]; at 33.0 µM): -6% | growth inhibition ([11]; at 100.0 µM): 18% | growth inhibition ([12]; at 1.2 µM): -8% | growth inhibition ([12]; at 3.7 µM): -6% | growth inhibition ([12]; at 11.0 µM): -6% | growth inhibition ([12]; at 33.0 µM): -5% | growth inhibition ([12]; at 100.0 µM): 30% | growth inhibition ([13]; at 1.2 µM): -8% | growth inhibition ([13]; at 3.7 µM): 0% | growth inhibition ([13]; at 11.0 µM): 0% | growth inhibition ([13]; at 33.0 µM): 7% | growth inhibition ([13]; at 100.0 µM): 46% | growth inhibition [14, 16]: -6% | growth inhibition [14, 17]: 1% | growth inhibition ([14]; at 50.0 µM): 35.2% | growth inhibition ([15]; at 1.2 µM): -9% | growth inhibition ([15]; at 3.7 µM): -10% | growth inhibition ([15]; at 11.0 µM): -13% | growth inhibition ([15]; at 33.0 µM): -9% | growth inhibition ([15]; at 100.0 µM): 16%
